The text below walks through data of PubChem BioAssay AID977607 (Broad Institute, 2014).

Hit rate of the full screen: of about 1,500 compounds, about 460 (31%) were called active. About 1% were inconclusive and are not listed. Not all results are given here. Entries with a potency or affinity are not part of this list. Unmarked numbers belong to inactive results.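 The calls were made as follows: active = curve reaches 40% activation over neutral controls at an AC40 no higher than the top valid tested concentration; inconclusive = no clear call, values can overlap the other calls; inactive = signal moving opposite to the expected increase, and the rest.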

This assay can be described thus: GLuc-reported insulin release enhancers, glucose-stimulated beta cells – cell-based, INS-1E, Gaussia luciferase, luminescence, cherry-pick, set 2, dose response (AID 977607).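 Also: 0% = median of the plate neutral control wells.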 To be noted: INS-1E GLuc insulin secretion reporter, 2-3 h, active compounds read high; at 35 µM, 100% = signal doubled over neutral wells unless noted.
On to `COc1ccc(-c2cc(NC=O)c3ncc(-c4ccc(OC)c(OC)c4)n3c2)cc1`, for which the max activation was 90% [at 3.8 µM, 100% = signal doubled over neutral wells].
To `CC(=O)Nc1cc(-c2ccc(N3CCN(C)CC3)cc2)cn2c(-c3cccc(C(=O)N(C)C)c3)cnc12` belongs -24% [at 0.046 µM, 100% = signal doubled over neutral wells]; to `COc1ccc(CNC(=O)CN2C(=O)NC3(CCCCCC3)C2=O)cc1`, -13.8% [at 0.005 µM, 100% = signal doubled over neutral wells].
In the case of `CCC(O)c1nc2ccccc2n1CCc1ccccc1` (stereo unspecified), the max activation is -18.7% [at 0.005 µM, 100% = signal doubled over neutral wells].
As to `CCOC(=O)c1nc2nc(-c3cccs3)cc(C(F)(F)F)n2n1`, the max activation was -16% [at 0.135 µM, 100% = signal doubled over neutral wells].
Regarding `CC1Cc2ccccc2N1C(=S)NC(=O)c1cccc(Br)c1` (stereo unspecified), the max activation is -15.5% [at 0.005 µM, 100% = signal doubled over neutral wells].
The same measure for `Cc1c(Cc2ccccc2)sc(NC(=O)C(C)(C)C)c1C(N)=O`: -18.8% [at 0.015 µM, 100% = signal doubled over neutral wells]; for `COc1ccc(C(=O)/C=C2\NCCc3cc(OC)c(OC)cc32)cc1OC`: 24%.
For `COc1ccc(/C(C)=N/Nc2ccc(C(=O)O)cc2)cc1OC`, the max activation was 24.3%.
To `C=CCN1C(=O)c2n[nH]c(COC)c2C1c1ccc(F)cc1` (stereo unspecified) belongs -25.3% [at 0.015 µM, 100% = signal doubled over neutral wells]; to `Cc1cc(=O)oc2c3c(cc(OCC(=O)NC(C)C)c12)OC(C)(C)CC3`, 34% [at 0.42 µM, 100% = signal doubled over neutral wells]; to `CC(=O)Nc1ccc(-c2ccnc3c2CC(C)(C(=O)Nc2cccc(OC(F)(F)F)c2)O3)cc1` (stereo unspecified), -44.4%.
Regarding `Nn1c(-c2ccccc2)cc(-c2ccccc2)cc1=O`, the max activation was 27.3%.
Regarding `CNc1nc(OCC#N)nc(N2CCCCC2)n1`, the max activation was 25%.
`COc1ccc(C(=O)N2CCc3cc(OC)c(OC)cc3C2c2ccc(OC)c(OC)c2)cc1OC` (stereo unspecified): the max activation was 24.4% [at 0.005 µM, 100% = signal doubled over neutral wells].
The same measure for `COc1cc2c(cc1OC)CN(C(=O)Cc1ccccc1)CC2`: -21.2%.
